Test [1] has as its target Cytochrome P450 3A4 (Homo sapiens) (UniProt P08684). Briefly: qHTS Assay for Inhibitors and Substrates of Cytochrome P450 3A4 (AID 884). Note: series mostly up to about 57 µM; % is set by controls: 0 for no effect and ±100 for the full control effect; nearly all actives have a fitted effect of over 50% in size. In a few lines: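 20 nM human CYP3A4 with 25 uM Luciferin-PPXE (at KM) in 200 mM KPO4, preincubated 10 min with compound; NADPH regeneration started a 60 min RT reaction. Luciferin detected by luminescence, normalized to 57 uM ketoconazole as full inhibition.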
For orientation: qHTS replaces the single test concentration by a dilution series.

The nature of test [2]: Confirmation and Secondary Assay for Modulators of Hemoglobin Beta Chain Splicing at IVS2 654 locus (AID 910).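 Note: HeLa cells stably carrying EGFP split by mutant beta-globin IVS2-654 intron; per-well total GFP intensity by laser scanning cytometry after 2-day treatment; % of control where 0% means no effect.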 The gist of the method:
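Readout: per-well total peak green fluorescence (488 nm ex, 500–520 nm em) from objects 5–250 µm, reflecting correct splicing of an EGFP-654 reporter. Compounds were applied for 2 days at 37 °C to overnight-plated HeLa EGFP-654 cells; controls were DMSO and 500 nM IVS2-654 PNA.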

Test [3] in a line: Confirmation and Secondary Assay for Modulators of Hemoglobin Beta Chain Splicing at IVS2 705 locus (AID 930).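 Note: HeLa cells stably expressing the EGFP-705 splicing reporter; series mostly up to about 46 µM; % of control where 0% means no effect.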 The gist of the method: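 Restored EGFP fluorescence after 2-day compound exposure reports splicing correction in IVS2-705 EGFP reporter HeLa cells; positive control was 500 nM splice-blocking PNA oligo. Signal measured as well total peak GFP intensity (488 nm excitation).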

Test [4] can be described thus: Cellular Toxicity (caspase-3) Hek293 (AID 664).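 Note: cells exposed to compound for 16 h at 37 °C before readout.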 The gist of the method: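 HEK293 cells were exposed to compounds in complete medium for 16 hr at 37 °C, then caspase-3/7 activity was read by Caspase-Glo 3/7 luminescence after 20 min at room temperature. Data normalized to DMSO and 100 uM tamoxifen; AC50 from Hill fits.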
Test [5] is described as follows: Cellular Toxicity (caspase-3) N2a (AID 665).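 Note: compound exposure lasted 16 h at 37 °C before readout.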 In a few lines: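 Mouse N2a neuroblastoma cells (1500/well) were treated with compounds for 16 h at 37 °C, then caspase-3/7 activity was read by Caspase-Glo luminescence after 1 h at room temperature. Data were normalized to DMSO and 10 uM staurosporine; AC50 from Hill fits.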
Test [6] can be described thus: Cellular Toxicity (caspase-3) NIH 3T3 (AID 666).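 Note: caspase signal read after 16 h compound exposure; 0% = DMSO basal and 100% = 100 µM tamoxifen stimulation.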 The gist of the method: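 Mouse NIH 3T3 fibroblasts (1000 cells/well) were treated with compound for 16 hr at 37°C in complete medium; caspase-3/7 activity was read by Caspase-Glo luminescence. Normalized to DMSO and 100 uM tamoxifen; AC50 from Hill fits.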
Test [7] can be described thus: Cellular Toxicity (caspase-3) Renal Proximal Tubule (AID 667).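 Note: cells exposed to compound for 16 hours at 37 °C before detection; 0% = DMSO basal and 100% = 10 µM staurosporine.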 In a few lines: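 Freshly isolated primary rat kidney proximal tubule cells, 1000/well, treated 16 hr at 37 °C, then Caspase-Glo 3/7 luminescence after 1 hr. Normalized to DMSO and 10 uM staurosporine; AC50 from Hill fit.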
Test [8] in a line: Cell Viability - LYMP2-001 (AID 921).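 Note: series mostly up to about 92 µM; 0% = DMSO only and full inhibition = tetraoctylammonium bromide control wells; nearly all actives have a fitted effect of over 70% in size.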 The gist of the method: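 Human lymphoblastoid LYMP2-001 cells, 2500 per well, in complete medium, treated 24 h at 37 C. Viability from cellular ATP by CellTiter-Glo luminescence; AC50 from Hill-equation fits of qHTS concentration-response.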
Test [9] can be described thus: MultiTox-Fluor Cytotoxicity Assay - LYMP1-001 - Dead Cells (AID 946).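 Note: 0% = DMSO and 100% = tetraoctylammonium bromide.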 The gist of the method: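 AC50 from Hill fit of concentration-response; data normalized to DMSO (basal) and 15 uM tetraoctylammonium bromide (100%). LYMP1-001 lymphoblastoid cells, 2500/well, 16 hr compound at 37 C; dead-cell protease fluorescence, Ex/Em 485/520.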
A short description of test [10]: Cell Viability - LYMP1-002 - Assay at 16 hr (AID 948).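 Note: 0% = DMSO alone and full effect = 92 µM tetraoctylammonium bromide.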 In a few lines: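 LYMP1-002 human lymphoblastoid cells, 2500/well, were treated with compounds for 16 hr at 37 C in complete medium. Viability was read as intracellular ATP by CellTiter-Glo luminescence, and AC50 was derived from a Hill fit to concentration-response data.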
Test [11] has as its target Guanine nucleotide-binding protein G(i) subunit alpha-1 (Homo sapiens) (UniProt P63096). Briefly: qHTS Assay for Inhibitors of RGS12 GoLoco Motif Activity (Green Fluorophore) (AID 879).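 Note: 0% = labeled peptide with Gαi1 and full inhibition = labeled peptide alone without protein; negative values mean loss of peptide binding seen as reduced polarization.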 In a few lines: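 Fluorescence polarization assay: 50 nM Gαi1 with 10 nM FITC-labeled RGS12 GoLoco peptide in 10 mM Tris pH 7.5, 150 mM NaCl, 0.1 mM GDP, 0.05% NP40, 10 min at room temperature with compound.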

Test [12] can be described thus: qHTS Assay for Identification of Small Molecule Agonists for Thrombopoietin (TPO) Signaling Pathway (AID 917). Note: % is set by controls: 0 for no effect and ±100 for the full control effect. In a few lines: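 Murine Ba/F3 cells expressing human TPO receptor and GPIIb-promoter luciferase, IL-3-starved overnight, given compound plus TPO at 26 pM (EC50). After 24 h at 37 C, 5% CO2, luminescence read.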
Test [13] concerns the target Muscarinic acetylcholine receptor M1 (Rattus norvegicus) (UniProt P08482). Briefly: qHTS Assay for Antagonists of Acetylcholine Muscarinic M1 Receptor: Kinetic Measurement of Intracellular Calcium Response (AID 943).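 Note: Fluo-4 calcium signal as peak divided by basal fluorescence over 4 min; series mostly up to about 35 µM; nearly all actives have a fitted effect of over 75% in size.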 The gist of the method: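 CHO cells stably expressing rat M1 were loaded with no-wash Fluo-4 dye for 1 h at 37C, pre-incubated 10 min with compound, then challenged with EC80 carbachol (100 nM final); kinetic calcium read 4 min, peak/basal ratio.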

Test [14] has the same target. Description: qHTS Assay for Antagonists of Acetylcholine Muscarinic M1 Receptor: Measurement of IP-One Response (AID 944). Note: nearly all actives have a fitted effect of over 75% in size. The gist of the method: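 CHO cells expressing rat M1 receptor, recovered overnight, were pre-incubated 10 min with compound, then stimulated 30 min with carbachol at EC80 (200 nM) in LiCl-containing buffer, pH 7.4. IP1 accumulation was read by HTRF (620/665 nm).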

The target of test [15] is Pyruvate kinase (Leishmania mexicana) (UniProt Q27686). Briefly: qHTS Validation Assay for Inhibitors of Leishmania Mexicana Pyruvate Kinase (AID 945).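 Note: 0% = DMSO only neutral control wells.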 The gist of the method:
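Purified LmPYK (E451W mutant, 0.2 nM) was incubated 1 h at room temperature with 0.5 mM PEP and 0.1 mM ADP in 50 mM imidazole pH 7.2, 50 mM KCl, 7 mM MgCl2; ATP formed was read by PKLight luminescence, normalized to DMSO wells.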

Test [16] concerns the target Cytochrome P450 2C9 (Homo sapiens) (UniProt P11712). Description: qHTS Assay for Inhibitors and Substrates of Cytochrome P450 2C9 (AID 883). For activity change, negative = inhibition: % is set by controls: 0 for no effect and ±100 for the full control effect. Note: nearly all actives have a fitted effect of over 60% in size. Note: potency is the fitted concentration of half-maximal effect. The gist of the method: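 Inhibition of CYP2C9 is scored as loss of luminescence, with 57uM sulphaphenazole defining 100% inhibition. Substrate Luciferin-H is used at 100uM, equal to its KM; enzyme at 10nM in 25mM KPO4, 60 min at 37C with NADPH regeneration.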

In test [17] the target is Cytochrome P450 2C19 (Homo sapiens) (UniProt P33261). Description: qHTS Assay for Inhibitors and Substrates of Cytochrome P450 2C19 (AID 899). Note: % is set by controls: 0 for no effect and ±100 for the full control effect; nearly all actives have a fitted effect of over 60% in size. The gist of the method: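 5nM enzyme + 10uM Luciferin-H EGE (=KM), 50mM KPO4; cpd pin-transferred, 10 min 37C; NADPH regen, 60 min 37C; stopped w/ luciferin detection reagent, 20 min; luminescence. Normalized to 57uM ketoconazole (AC100).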
Chain of Cytochrome P450 2C19 (Homo sapiens) (P33261 whole entry, looked up): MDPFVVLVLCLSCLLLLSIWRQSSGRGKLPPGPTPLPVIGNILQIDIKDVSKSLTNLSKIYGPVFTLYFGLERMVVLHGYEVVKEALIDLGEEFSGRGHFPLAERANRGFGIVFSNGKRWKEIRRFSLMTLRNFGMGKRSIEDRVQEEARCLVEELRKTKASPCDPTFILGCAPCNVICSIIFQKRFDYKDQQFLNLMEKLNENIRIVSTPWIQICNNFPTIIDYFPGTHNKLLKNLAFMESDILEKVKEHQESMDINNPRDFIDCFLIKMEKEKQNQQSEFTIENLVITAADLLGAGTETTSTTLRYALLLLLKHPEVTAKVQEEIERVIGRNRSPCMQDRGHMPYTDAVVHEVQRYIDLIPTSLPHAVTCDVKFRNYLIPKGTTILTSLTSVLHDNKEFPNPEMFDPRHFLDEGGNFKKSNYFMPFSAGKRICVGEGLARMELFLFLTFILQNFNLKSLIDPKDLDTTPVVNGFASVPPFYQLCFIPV

Test [18] can be described thus: qHTS Assay for Identification of Small Molecule Agonists for Hypoxia Response Element Signaling Pathway (AID 914; active = well fitted activation curve with a large enough effect in the signal ratio, with a control signal flat, not every such curve was filed as active; the % refers to the signal ratio; note: % of control where 0% means no effect). Particulars: ME-180 (cervical carcinoma) HRE-bla reporter, beta-lactamase ratio, CoCl2, 17 h; hits give high values. The gist of the method: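 AC50 values come from titration-series %Activity, taken as the 460/530nm ratio of CCF4 fluorescence (excitation 405nm). CellSensor HRE-bla ME-180 cells were treated 17 hours at 37 C with compound plus an EC50 level of CoCl2.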

The target of test [19] is Cytochrome P450 2D6 (Homo sapiens) (UniProt P10635). Briefly: qHTS Assay for Inhibitors and Substrates of Cytochrome P450 2D6 (AID 891).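 Note: luciferin methyl ether substrate demethylated by CYP2D6 with NADPH regeneration; % is set by controls: 0 for no effect and ±100 for the full control effect; nearly all actives have a fitted effect of over 60% in size.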 The gist of the method:
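Human CYP2D6 (5 nM) with 30 uM Luciferin-ME EGE (at Km) in 100 mM KPO4, compound preincubated 10 min, then NADPH regeneration system for 60 min at room temperature. Luciferin read by luminescence; normalized to 1.43 uM quinidine.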

In test [20] the target is Cytochrome P450 3A4 (Homo sapiens) (UniProt P08684). Description: qHTS Assay for Activators of Cytochrome P450 3A4 (AID 885). Note: nearly all actives have a fitted effect of over 65% in size. In a few lines:
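20nM CYP3A4 + 25uM Luciferin-PPXE (=KM), 200mM KPO4; cpd 10 min RT; NADPH regen, 60 min RT; stop w/ detection buffer, 20 min; luminescence. Normalized to 57 uM ketoconazole.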

Values without a mark were called inactive. Results filed as inconclusive are left out. Calls of active or inactive are those of the source. Unless noted, calls come from the whole dose curve; as a rule, active = well fitted curve in the direction sought with a large enough effect; inconclusive = small, poorly fitted or top-dose-only effect, or another doubt; inactive = no such curve, though single readings can be large; an effect the other way counts as inactive or inconclusive.

Chain of Cytochrome P450 2C9 (Homo sapiens) (P11712 whole entry, looked up): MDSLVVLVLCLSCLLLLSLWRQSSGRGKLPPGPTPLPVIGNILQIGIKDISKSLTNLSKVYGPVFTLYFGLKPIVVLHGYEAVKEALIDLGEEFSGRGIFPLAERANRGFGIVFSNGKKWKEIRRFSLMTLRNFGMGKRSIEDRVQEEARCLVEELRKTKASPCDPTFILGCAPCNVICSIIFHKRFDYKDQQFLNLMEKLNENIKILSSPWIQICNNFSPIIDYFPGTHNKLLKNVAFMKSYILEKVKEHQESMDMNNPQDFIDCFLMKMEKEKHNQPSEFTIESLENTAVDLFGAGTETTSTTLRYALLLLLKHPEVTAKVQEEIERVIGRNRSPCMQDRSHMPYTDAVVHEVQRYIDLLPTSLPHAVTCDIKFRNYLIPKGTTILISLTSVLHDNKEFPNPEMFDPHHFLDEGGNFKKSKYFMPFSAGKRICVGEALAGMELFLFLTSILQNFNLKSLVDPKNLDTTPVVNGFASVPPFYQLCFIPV
Chain of Cytochrome P450 3A4 (Homo sapiens) (P08684 whole entry, looked up): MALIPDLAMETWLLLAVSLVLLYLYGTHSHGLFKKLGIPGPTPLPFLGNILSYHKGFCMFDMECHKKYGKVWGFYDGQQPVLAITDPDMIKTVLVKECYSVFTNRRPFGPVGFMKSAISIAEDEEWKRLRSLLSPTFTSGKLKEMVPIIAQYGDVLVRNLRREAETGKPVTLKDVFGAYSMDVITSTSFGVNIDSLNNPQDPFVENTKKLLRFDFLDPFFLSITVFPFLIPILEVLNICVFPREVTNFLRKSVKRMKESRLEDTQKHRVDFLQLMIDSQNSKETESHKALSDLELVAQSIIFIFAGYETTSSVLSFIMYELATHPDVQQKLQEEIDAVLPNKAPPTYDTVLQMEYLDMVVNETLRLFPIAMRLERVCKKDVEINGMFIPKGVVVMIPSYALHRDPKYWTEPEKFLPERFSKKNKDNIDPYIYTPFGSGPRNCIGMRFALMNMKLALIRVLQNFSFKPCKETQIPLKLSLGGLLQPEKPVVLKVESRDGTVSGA
Chain of Muscarinic acetylcholine receptor M1 (Rattus norvegicus) (P08482 whole entry, looked up): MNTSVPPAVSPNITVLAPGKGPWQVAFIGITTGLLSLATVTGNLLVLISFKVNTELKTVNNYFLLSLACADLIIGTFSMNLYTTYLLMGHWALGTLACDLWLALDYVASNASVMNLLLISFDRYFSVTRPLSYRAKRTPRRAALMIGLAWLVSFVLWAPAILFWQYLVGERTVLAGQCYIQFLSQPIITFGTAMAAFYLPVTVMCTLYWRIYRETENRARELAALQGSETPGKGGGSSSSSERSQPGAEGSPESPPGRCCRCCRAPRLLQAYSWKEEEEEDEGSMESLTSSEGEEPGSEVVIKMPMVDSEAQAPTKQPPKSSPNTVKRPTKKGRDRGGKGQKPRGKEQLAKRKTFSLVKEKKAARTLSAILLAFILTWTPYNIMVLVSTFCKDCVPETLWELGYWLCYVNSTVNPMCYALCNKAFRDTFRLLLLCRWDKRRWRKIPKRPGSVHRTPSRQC
Chain of Guanine nucleotide-binding protein G(i) subunit alpha-1 (Homo sapiens) (P63096 whole entry, looked up): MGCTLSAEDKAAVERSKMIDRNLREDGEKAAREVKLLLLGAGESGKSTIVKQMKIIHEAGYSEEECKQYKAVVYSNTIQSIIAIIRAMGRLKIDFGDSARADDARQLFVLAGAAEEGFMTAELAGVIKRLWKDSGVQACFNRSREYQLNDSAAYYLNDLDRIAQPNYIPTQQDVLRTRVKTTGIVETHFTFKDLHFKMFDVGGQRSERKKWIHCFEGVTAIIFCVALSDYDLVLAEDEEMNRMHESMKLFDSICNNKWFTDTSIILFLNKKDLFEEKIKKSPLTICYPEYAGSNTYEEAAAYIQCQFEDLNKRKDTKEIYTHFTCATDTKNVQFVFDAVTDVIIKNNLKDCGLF
Chain of Pyruvate kinase (Leishmania mexicana) (Q27686 2-499 E452W): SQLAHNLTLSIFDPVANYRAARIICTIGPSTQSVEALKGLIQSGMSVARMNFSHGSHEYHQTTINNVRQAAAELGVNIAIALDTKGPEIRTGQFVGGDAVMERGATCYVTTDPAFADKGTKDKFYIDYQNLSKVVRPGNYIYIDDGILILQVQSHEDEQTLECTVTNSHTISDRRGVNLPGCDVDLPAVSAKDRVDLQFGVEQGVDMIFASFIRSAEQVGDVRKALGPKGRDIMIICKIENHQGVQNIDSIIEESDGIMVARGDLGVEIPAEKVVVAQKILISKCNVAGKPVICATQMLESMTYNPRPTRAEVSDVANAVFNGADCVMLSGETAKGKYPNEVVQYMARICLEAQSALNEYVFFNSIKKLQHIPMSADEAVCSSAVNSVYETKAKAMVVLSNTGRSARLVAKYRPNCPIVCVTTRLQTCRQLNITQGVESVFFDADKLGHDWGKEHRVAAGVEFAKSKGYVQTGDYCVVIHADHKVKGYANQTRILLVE
Chain of Cytochrome P450 2D6 (Homo sapiens) (P10635 whole entry, looked up): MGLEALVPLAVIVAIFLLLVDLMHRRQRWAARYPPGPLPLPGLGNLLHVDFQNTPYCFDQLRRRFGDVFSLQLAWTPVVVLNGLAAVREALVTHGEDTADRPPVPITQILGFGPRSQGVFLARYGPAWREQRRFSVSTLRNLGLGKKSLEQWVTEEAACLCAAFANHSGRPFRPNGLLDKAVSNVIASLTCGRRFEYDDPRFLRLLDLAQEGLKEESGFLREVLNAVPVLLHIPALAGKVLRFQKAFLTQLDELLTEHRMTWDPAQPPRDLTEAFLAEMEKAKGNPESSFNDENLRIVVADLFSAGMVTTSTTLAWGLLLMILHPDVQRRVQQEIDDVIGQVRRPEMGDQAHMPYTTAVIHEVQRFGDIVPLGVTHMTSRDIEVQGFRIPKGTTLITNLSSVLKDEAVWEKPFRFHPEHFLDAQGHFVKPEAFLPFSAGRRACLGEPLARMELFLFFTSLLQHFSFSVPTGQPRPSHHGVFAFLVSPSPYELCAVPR

Turning to `O=C(O)c1ccccc1OP(=O)(O)O`, the outcome in test [1], in test [2] and in [3] was inactive.
Regarding `CC(=O)OCC(COC(C)=O)OC(C)=O`, the result in [4], in [5], in test [6], in [7], in test [1] and in test [2] was inactive. Also, the result in test [8], in [3], in test [9] and in test [10] was inactive.
Take `Cc1c(N(C)C)c(=O)n(-c2ccccc2)n1C`: the call in test [4], in test [5], in test [6], in test [7], in test [1] and in test [8] was inactive. Also, the compound was classed as inactive in test [9] and in [10].
With `NC(=O)c1ccc([N+](=O)[O-])cc1Cl`, the call in [1], in [2] and in [3] was inactive.
As to `NC(=O)CC[C@@H](N)C(=O)O`, the compound was classed as inactive in [11], in test [12], in test [13], in test [14] and in test [15].
Take `Nc1ccc(S(=O)(=O)c2ccc(N)cc2)cc1`: the compound was classed as inactive in test [4], in test [5], in test [6], in [7], in test [2] and in test [8]. For the same compound, the outcome in [3], in test [9] and in [10] was inactive.
As for `C=CCNC(N)=S`, the result in test [4], in test [5], in test [6], in test [7], in [1] and in test [8] was inactive. Besides, the result in test [9] and in test [10] was inactive.
Turning to `C[C@@H]1CCC[C@H](C)N1`, the Potency entry in [16] and in test [17] was “inactive” throughout.
In the case of `CC(=O)Nc1cccc(O)c1`, the result in test [4], in test [5], in [6], in test [7], in test [1] and in test [2] was inactive. Further, the outcome in test [8], in [3], in [9] and in [10] was inactive.
On to `O=C(O)COC(=O)Cc1ccccc1Nc1c(Cl)cccc1Cl`, for which, in [16], the Potency was 1.58 µM (active). For the same compound, the activation in test [18] was -4.27%.
For the compound `NS(=O)(=O)c1ccc(C(=O)O)cc1`, the Potency result in test [16], in [19] and in test [17] was “inactive” each time. The activity change, negative = inhibition in test [1] was -0.84% [at 11.4 µM].
Regarding `CC1CC(OC(=O)c2ccccc2O)CC(C)(C)C1` (stereo not given), the compound was called inactive in test [4], in test [5], in test [6], in test [7], in [2] and in test [8]. The compound was called inactive in test [3], in test [9] and in test [10].
`O=C(O)CCCCC1CCSS1` (stereo not given): the result in [4], in [5], in test [6], in [7], in test [1] and in test [2] was inactive. In addition, the call in test [8], in [3], in test [9] and in test [10] was inactive.
For the compound `CCCCCC(N)=O`, the call in test [4], in test [5], in test [6], in [7], in test [1] and in [8] was inactive. In addition, the call in test [9] and in [10] was inactive.
For `Cn1c(=O)c2c(ncn2CCO)n(C)c1=O`, the compound was called inactive in test [1], in test [2] and in test [3].
On to `NC(=O)NC1NC(=O)NC1=O` (stereo not given), for which the compound was classed as inactive in test [1], in [2] and in [3].
`O=C(O)c1ccccc1C(=O)Nc1ccc(S(=O)(=O)Nc2nccs2)cc1`: the result in test [1], in test [20], in test [2] and in test [3] was inactive.
As to `O=C(Cn1ccnc1[N+](=O)[O-])NCCO`, the compound was called inactive in test [1], in [2] and in [3]. In [17], the Potency entry is “inactive”.

Source of the values: PubChem BioAssay (NCATS).
